Compound activity as filed in PubChem BioAssay.
WRN inhibitor: inhibitors of human WRN helicase; Q14191; 0.46% of 360,000 active; WRN helicase unwinding, fluorescent forked duplex, kinetic; AID 651768; Potency, µM (top dose mostly 114 µM), without a hit: at the highest dose activity change, negative = inhibition, usual class: inhibitors; also: % is scaled to controls: 0 for no effect and ±100 for the full control effect; nearly all actives have a fitted effect of over 55% in size
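Enzyme (20 nM final) and test compound sit together 15 min at room temperature before substrate addition. Substrate is a single-forked duplex oligonucleotide (100 nM) labelled with fluorophore and quencher, with 2 mM ATP; helicase unwinding raises red fluorescence, read kinetically.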
POLI inh: blocks human DNA polymerase iota activity | Potency, µM (top dose mostly 115 µM), for inactives: at the highest dose activity, negative = inhibition, actives largely listed as inhibitors | Q9UNA4 | Pol iota fluorescent replication assay, 10 min | 1% of 390,000 active
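Pol iota at 10 nM preincubated 15 min with compounds at room temperature; reaction started with fluorescent substrate, 50 nM final. Fluorescence read kinetically at 0 and 10 min; buffer-only wells as negative control.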
Pol beta inh: DNA polymerase beta (human) inhibition | Pol beta primer extension/strand displacement, fluorescence kinetic | Potency, µM (series often up to 114 µM), inactives show top-dose activity change, negative = inhibition, actives largely listed as inhibitors | 1.3% of 340,000 active; also: % is scaled to controls: 0 for no effect and ±100 for the full control effect
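Reaction started by 50 nM substrate onto compound-treated Pol beta (10 nM, 15 min preincubation, room temperature); plates read at 0 min and 10 min. Normalized concentration-effect data fitted by four-parameter Hill equation.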
POLK inh: blocks human DNA polymerase kappa activity; 0.53% of 400,000 active; Potency, µM (titrated, usually from 107 µM), for the others: at the highest dose activity, negative = inhibition, hits mostly inhibitors; AID 588579; purified Pol kappa, fluorescent DNA synthesis assay, 10 min; Q9UBT6; also: % is scaled to controls: 0 for no effect and ±100 for the full control effect
Target sequence (Q9UBT6 whole entry, looked up): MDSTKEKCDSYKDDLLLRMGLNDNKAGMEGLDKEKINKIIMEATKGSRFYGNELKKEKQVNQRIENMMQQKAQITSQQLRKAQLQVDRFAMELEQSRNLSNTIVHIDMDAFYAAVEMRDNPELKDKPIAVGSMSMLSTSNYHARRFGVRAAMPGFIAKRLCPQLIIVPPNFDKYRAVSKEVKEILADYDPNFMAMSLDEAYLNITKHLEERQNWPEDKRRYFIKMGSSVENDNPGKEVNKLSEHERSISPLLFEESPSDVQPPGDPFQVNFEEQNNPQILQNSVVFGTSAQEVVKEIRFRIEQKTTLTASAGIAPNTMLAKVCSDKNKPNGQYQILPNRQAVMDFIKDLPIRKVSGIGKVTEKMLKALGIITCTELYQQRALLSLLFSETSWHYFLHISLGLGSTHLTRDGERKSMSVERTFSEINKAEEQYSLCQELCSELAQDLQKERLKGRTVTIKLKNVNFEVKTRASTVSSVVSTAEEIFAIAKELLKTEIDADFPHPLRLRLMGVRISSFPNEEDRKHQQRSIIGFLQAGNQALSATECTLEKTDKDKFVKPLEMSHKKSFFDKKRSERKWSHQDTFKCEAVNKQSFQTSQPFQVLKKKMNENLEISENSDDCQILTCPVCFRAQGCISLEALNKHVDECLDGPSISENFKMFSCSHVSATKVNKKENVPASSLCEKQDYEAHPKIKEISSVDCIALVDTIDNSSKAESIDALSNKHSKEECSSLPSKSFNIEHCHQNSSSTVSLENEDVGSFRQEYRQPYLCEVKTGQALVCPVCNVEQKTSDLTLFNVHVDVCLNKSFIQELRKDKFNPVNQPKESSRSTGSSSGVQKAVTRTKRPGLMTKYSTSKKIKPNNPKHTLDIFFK
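Activity was followed as the change in fluorescence between reads at 0 and 10 min after starting the reaction with 50 nM substrate. Beforehand, 10 nM polymerase had been preincubated with compound for 15 min at room temperature.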
Pol eta inh: inhibitors of human DNA polymerase eta. Q9Y253. 1.2% of 390,000 active. recombinant Pol eta, fluorescent DNA replication assay. Potency, µM (top dose mostly 114 µM), inactives show at the highest dose activity change, negative = inhibition, most hits filed as inhibitors; also: % is scaled to controls: 0 for no effect and ±100 for the full control effect
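Pol eta (10 nM) was preincubated with compounds for 15 min at room temperature, after which fluorescent replication substrate (50 nM final) was added to start the reaction. Fluorescence was read kinetically at 0 and 10 min.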
* hit, by the source's call; ? = inconclusive; . = no result shown; ! = not confirmed by another sample; [ ] = another dose, or the depositor's remark. In the library only some 2.3% were active in any assay of this set; here they are far more common. Calls follow the shape of the dose curve; as a rule, active = well fitted curve in the direction sought with a large enough effect; inconclusive = small, poorly fitted or top-dose-only effect, or another doubt; inactive = no such curve, though single readings can be large; an effect the other way counts as inactive or inconclusive. Potency is read from the fitted curve at half-maximal effect.

SMILES	WRN inhibitor	POLI inh	Pol beta inh	POLK inh	Pol eta inh
O=C(CSc1ncnc2nc[nH]c12)Nc1nnc(SCc2ccc(Cl)c(Cl)c2)s1	?	?	40µM*	-15%	?
Cc1ccc(C(=O)OCC(=O)NCc2ccccc2)s1	5%	.	.	.	1%
COc1cccc(N2CCN(C(=O)c3cccn3-c3nnc(N4CCCC4)s3)CC2)c1	.	-1%	29%	0%	-11%
O=C(CSc1nc(O)cc(=O)n1-c1ccccc1)Nc1nc2ccccc2s1	?	11µM*	?	?	-7%
CCCN(CCC)CC(O)CN(c1ccccc1)S(=O)(=O)c1ccc(C)cc1 (stereo unspecified)	-9%	4%	-1%	-9%	2%
C=C/C(C)=C/C[C@H]1C(=C)CCC2[C@](C)(C(=O)O)CCC[C@@]21C (stereo partly specified)	-19%	?	.	?	8.9µM*
O=C1CN(S(=O)(=O)c2cc(C(=O)O)ccc2Cl)c2ccccc2N1	?	?	50µM*	-9%	50µM*
Nc1c(O)cccc1C(=O)O	-5%[11.6 µM]	40µM*	.	?	-2%
O=c1[nH]c(S)c(/C=C2\C=Nc3ccccc32)s1	-23%[57.1 µM]	72%	31%	-9%	40µM*
O=C(COC(=O)c1ccccc1)NCc1ccco1	-7%[11.6 µM]	28µM*	25µM*	?	13µM*
COc1ccc([C@@H]2CC(=O)c3c(O)cc(O[C@@H]4O[C@H](CO)[C@@H](O)[C@H](O)[C@H]4OC4O[C@@H](C)[C@H](O)[C@@H](O)[C@H]4O)cc3O2)cc1O (stereo partly specified)	.	.	.	14%[60.1 µM]	.
CC(C)(C)c1ccc(OCC(=O)Nc2ccc(C(=O)Nc3ccccc3C(=O)O)cc2)cc1	?	9%	-13%	-28%	79µM*
Nc1c(C(=O)Nc2ccc(S(=O)(=O)N3CCCC3)cc2)sc2nc3ccc(OC(F)(F)F)cc3cc12	?	?	28µM*	-6%	40µM*
CN(C)c1ccc(C=Nc2ccc(/C=C3\C=Cc4ccccc43)cc2)cc1	.	20%	.	-4%	.
C/C=C1/C(=O)C[C@@H]2[C@H]3CCC4=CC(=O)CC[C@]4(C)[C@@H]3CC[C@]12C	.	.	.	3%[19.4 µM]	.
Cc1ccc(/C=C2/NC(=O)N(c3ccccc3)C2=O)o1	6%	4%	15%	-6%	-9%
Cc1ccc(-n2c(CCC(=O)O)ccc2-c2cccs2)cc1	-22%	?	35µM*	-14%	?
COc1ccc(OC)c(/C=C/c2c3ccccc3cc[n+]2C)c1	.	44%	.	-20%	.
CCc1cc2c(=O)n(Cc3ccco3)c(SCC(=O)N(C)C3CCS(=O)(=O)C3)nc2s1 (stereo unspecified)	-13%	?	20µM*	?	-10%
O=c1c(O)c(-c2ccc(O)c(O)c2)oc2c(OC3OC(CO)C(O)C(O)C3O)c(O)cc(O)c12 (stereo unspecified)	.	.	.	3.2µM*	.
COc1cc(OC)c(OC)cc1CN1CCc2nc(Nc3ccc4c(c3)OCCO4)ncc2C1	.	-23%	15%	-6%[60.1 µM]	0%
Cc1ccccc1OCC(=O)OCC(=O)NCc1ccco1	7%	22%	.	-10%	-1%
CO[C@H]1C[C@@H]2CC[C@@H](C)[C@@](O)(O2)C(=O)C(=O)N2CCCC[C@H]2C(=O)O[C@H]([C@H](C)C[C@@H]2CC[C@@H](OCCO)[C@H](OC)C2)CC(=O)[C@H](C)/C=C(\C)[C@@H](O)[C@@H](OC)C(=O)[C@H](C)C[C@H](C)/C=C/C=C/C=C/1C	.	.	.	-5%[19.4 µM]	.
CCC(C)/C(C)=N/Nc1ccc(S(N)(=O)=O)cc1[N+](=O)[O-] (stereo unspecified)	4%	116%	5%	0%	89µM*
CCN(CC)S(=O)(=O)c1cccc(C(=O)N/N=C/c2ccccc2OCC(=O)O)c1	1%[57.1 µM]	26%	2%	0%	-3%
SMILES	WRN inhibitor	POLI inh	Pol beta inh	POLK inh	Pol eta inh
Oc1ccc(NCc2ccccc2OCc2ccccc2F)cc1	?	10µM*	23%	-22%	50µM*!
O=S(c1ccccc1O)S(=O)c1ccccc1O (stereo unspecified)	14µM*	13µM*	.	?	22µM*
CCC(C(=O)Nc1ccc(C(C)=O)cc1)n1c(C)c2cnn(-c3ccccc3)c(=O)c2c1C (stereo unspecified)	.	1%	6%	-10%	-14%
O=C(N/N=C/c1ccc(Cl)cc1Cl)c1ccc2nc[nH]c2c1	-7%	-29%	16µM*	-11%	-13%
O=C(CN1CCN(c2ccccc2F)CC1)c1ccc(O)c(O)c1	-8%[11.6 µM]	45µM*	7%	?	?
N#C/C(=C/c1cn(Cc2ccc(F)cc2)c2ccccc12)C(=O)Nc1cccc(Cl)c1	.	56µM*	1%	?	-17%
COc1ccccc1N1CCN(C(=O)c2ccc(C(C)(C)C)cc2)CC1	50µM*	?	?	-11%	-26%
Cc1csc(NC(=O)Nc2ccc(Cl)cc2)n1	-17%	?	28µM*	-35%	?
O=C(c1ccc2c(=O)n3c(nc2c1)CCCCC3)N1CCN(C(c2ccccc2)c2ccccc2)CC1	-20%	89µM*	24%	-3%	-14%
CCC(C)[C@H]1CNCCN1CC1(c2ccccc2)CC1 (stereo partly specified)	14%	?	.	-5%	-6%
Cc1cc(-c2nnc(SCC(=O)Nc3ccc(C)c(C)c3)n2N)n[nH]1	-6%	47%	2µM*	-5%	-22%
O=C(CCC(=O)Nc1ccc(Cl)cc1Cl)N/N=C/c1ccc([N+](=O)[O-])o1	-11%[11.6 µM]	56µM*	-20%	-25%	-28%
O=C(COC(=O)CSc1ccc([N+](=O)[O-])cc1)NCCc1ccccc1	-16%	42%	.	-12%	-21%
O=C(CSc1ccsc1[N+](=O)[O-])NCc1ccccc1	1%[11.6 µM]	?	?	-25%	79µM*
COc1cc(OC)c(/C=C/c2cc3ccccc3c[n+]2C)c(OC)c1	.	?	.	-32%	.
COc1ccccc1CNC(=O)C(=O)NCC(c1cccs1)S(=O)(=O)c1ccccc1 (stereo unspecified)	.	10%	-14%	-7%[60.1 µM]	-6%
CCOC(=O)C1=C(O)/C(=C/c2ccc(-c3ccccc3C(=O)O)o2)SC1=Nc1ccc(C)cc1	?	?	3%	40µM*	22µM*
CCCCCCCCCCCCCCCC(=O)OCC(O)C1OC(=O)C(O)=C1O (stereo unspecified)	.	.	.	14µM*	.
COc1ccccc1OC(C)C(=O)Nc1cccc(-c2nc3ccccc3o2)c1 (stereo unspecified)	.	89µM*	50µM*	?	?
COc1ccc(CCNC(=O)CSc2ccsc2[N+](=O)[O-])c(OC)c1	-7%[11.6 µM]	?	?	-32%	45µM*
COc1ccc(N(C)C(=O)Nc2ccc3nsnc3c2)cc1	-6%	84%	?	5%	-6%
Oc1ccc(Cl)cc1C1C=C(c2ccc3c(c2)OCO3)NC(c2ccc(Cl)cc2)N1 (stereo unspecified)	.	?	.	0%	.
CCCCCCCCCCCCCCNCCO	.	.	.	7%[19.4 µM]	.
CC(C)n1c(SCC(=O)Nc2nncs2)nnc1C1CC1	4%	-28%	-2%	-20%	-5%
CN(C)c1ccc(/C=C/c2cc3ccccc3cn2)cc1	.	-19%	.	?	.
